proKLK7 act – activates the human kallikrein-7 zymogen | P49862 | purified proKLK7, EDANS-DABCYL substrate fluorescence; 100% is mature enzyme control, 0% vehicle | activation, % at 7 µM | 370,000 tested, 0.9% active | AID 652039;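 active means activation above the mean of all tested compounds plus 3 SD, computed per campaign excluding outliers beyond control limits, cut at about 13% in these data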
ADAM10 inh – inhibits human ADAM10; O14672; recombinant ADAM10, EDANS/DABCYL FRET peptide cleavage, 3 h; inhibition, % at 7 µM; 370,000 tested, 0.62% active; AID 720582;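 active means inhibition above a per-campaign cutoff equal to the mean of compounds falling between control-based bounds plus 3 SD, cut at about 20% in these data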
PLCb3 inh – PLC-beta3 (human) inhibition, primary screen | Q01970 | Purified PLC-beta3, fluorogenic substrate, fluorescence | inhibition, % at 12.2 µM | 370,000 tested, 0.18% active | AID 720704; in the data active means inhibition above about 11%
Target sequence (Q01970 whole entry, looked up): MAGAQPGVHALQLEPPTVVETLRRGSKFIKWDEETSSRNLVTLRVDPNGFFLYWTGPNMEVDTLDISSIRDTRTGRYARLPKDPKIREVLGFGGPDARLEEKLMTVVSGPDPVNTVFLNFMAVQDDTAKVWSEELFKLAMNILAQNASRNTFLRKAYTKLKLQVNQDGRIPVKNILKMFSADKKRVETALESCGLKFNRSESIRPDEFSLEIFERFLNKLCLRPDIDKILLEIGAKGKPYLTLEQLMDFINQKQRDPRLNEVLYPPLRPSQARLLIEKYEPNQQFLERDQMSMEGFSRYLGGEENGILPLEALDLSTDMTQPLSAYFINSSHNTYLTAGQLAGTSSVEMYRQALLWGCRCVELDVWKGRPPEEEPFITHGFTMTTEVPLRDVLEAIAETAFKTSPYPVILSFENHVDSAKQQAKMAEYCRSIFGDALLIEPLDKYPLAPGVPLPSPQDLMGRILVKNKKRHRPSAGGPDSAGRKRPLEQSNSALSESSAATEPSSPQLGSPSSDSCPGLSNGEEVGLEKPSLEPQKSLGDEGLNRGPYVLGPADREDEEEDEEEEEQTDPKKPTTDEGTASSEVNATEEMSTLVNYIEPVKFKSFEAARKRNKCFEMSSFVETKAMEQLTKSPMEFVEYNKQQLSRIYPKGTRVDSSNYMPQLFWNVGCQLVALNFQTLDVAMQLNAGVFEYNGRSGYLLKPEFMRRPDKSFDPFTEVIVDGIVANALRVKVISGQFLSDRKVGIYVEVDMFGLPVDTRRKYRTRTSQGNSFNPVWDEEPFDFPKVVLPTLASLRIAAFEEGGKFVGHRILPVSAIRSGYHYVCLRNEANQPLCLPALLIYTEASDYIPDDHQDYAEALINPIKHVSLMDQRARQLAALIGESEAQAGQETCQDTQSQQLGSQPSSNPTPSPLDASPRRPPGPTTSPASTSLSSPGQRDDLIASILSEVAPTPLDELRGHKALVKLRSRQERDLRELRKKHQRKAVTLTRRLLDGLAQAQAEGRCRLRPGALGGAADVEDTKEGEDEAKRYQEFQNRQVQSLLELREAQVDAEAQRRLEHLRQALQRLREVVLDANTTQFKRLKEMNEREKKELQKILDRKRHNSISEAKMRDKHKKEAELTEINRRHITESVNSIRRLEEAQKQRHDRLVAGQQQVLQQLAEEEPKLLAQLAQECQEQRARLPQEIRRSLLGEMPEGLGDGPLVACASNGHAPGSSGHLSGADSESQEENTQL
PLC-gamma1 inh – inhibitors of human phospholipase C gamma1; P19174; purified PLC-gamma1, fluorogenic substrate, fluorescence; inhibition, % at 12.2 µM; 370,000 tested, 0.84% active
ADAM17 inh – inhibits human ADAM17 | inhibition, % at 6.95 µM | recombinant ADAM17, EDANS/DABCYL FRET peptide cleavage | AID 720648 | P78536 | 370,000 tested, 0.83% active;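 active means inhibition above the mean of compounds lying between control limits plus 3 SD, set per campaign, cut at about 8.5% in these data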
PLCg1 ctr – inhibits human PLC-gamma1 in PLC-beta3 counter-screen; AID 743258; inhibition, % at 12.3 µM; purified PLC-gamma1, fluorogenic substrate, fluorescence; shares compounds with PLC-gamma1 inh; 3,300 tested, 3.1% active
PLCbeta3 conf – human PLC-beta3 inhibition, confirmation; inhibition, % at 12.3 µM; purified PLC-beta3, fluorogenic substrate fluorescence; 3,300 tested, 1% active; shares compounds with PLC-gamma1 inh; in the data active means inhibition above about 11%
Hits are given with their value. The list is not random: actives were taken first. Their share in the collection is about 2.9%. Unless noted, no stated cut-off is given here; in the data, active means inhibition above about 9.5%; inactive means the rest.

What do the screens show for `CN(C)C(=O)Cn1c(SCC(=O)N2CCCc3ccccc32)nc2ccccc21`?
proKLK7 act: inactive; ADAM10 inh: inactive; PLCb3 inh: inactive; PLC-gamma1 inh: 10.1; ADAM17 inh: inactive; PLCg1 ctr: inactive; PLCbeta3 conf: inactive

What do the screens show for `COC(=O)c1cc(S(=O)(=O)NCC2CCN(C(=O)C(=O)c3cc4ccccc4o3)CC2)cs1`?
proKLK7 act: inactive; ADAM10 inh: inactive; PLCb3 inh: inactive; PLC-gamma1 inh: inactive; ADAM17 inh: inactive

What do the screens show for `Cc1ccc(-c2nn(CC(=O)N3CCOCC3)c(=O)c3ccccc23)cc1S(=O)(=O)N(C)C`?
proKLK7 act: inactive; ADAM10 inh: inactive; PLCb3 inh: inactive; PLC-gamma1 inh: 10; ADAM17 inh: inactive; PLCg1 ctr: inactive; PLCbeta3 conf: inactive

What do the screens show for `CC(C)OC(=O)c1ccccc1C(=O)c1ccc(N)c([N+](=O)[O-])c1`?
proKLK7 act: inactive; ADAM10 inh: inactive; PLCb3 inh: inactive; PLC-gamma1 inh: 9.8; ADAM17 inh: inactive; PLCg1 ctr: inactive; PLCbeta3 conf: inactive

Results for CCOC(=O)Cc1c[nH]c(=S)[nH]c1=O ?
proKLK7 act: inactive; ADAM10 inh: inactive; PLCb3 inh: inactive; PLC-gamma1 inh: 11.0; ADAM17 inh: inactive; PLCg1 ctr: inactive; PLCbeta3 conf: inactive

Results for CC(Sc1nnc(Cc2cccs2)n1C1CC1)C(=O)NC1CCS(=O)(=O)C1 (stereo not drawn) ?
proKLK7 act: inactive; ADAM10 inh: inactive; PLCb3 inh: inactive; PLC-gamma1 inh: inactive; ADAM17 inh: inactive

Results for COc1ccc(NC(=O)CN(C)C(=O)C2CC(=O)N(Cc3ccc(C)cc3)C2)cc1 (stereo not drawn) ?
proKLK7 act: inactive; ADAM10 inh: inactive; PLCb3 inh: inactive; PLC-gamma1 inh: 12; ADAM17 inh: inactive; PLCg1 ctr: inactive; PLCbeta3 conf: inactive

How did CCS(=O)(=O)N1CCC(C(=O)NCCCN2CCC(Cc3ccccc3)CC2)CC1 do in these assays?
proKLK7 act: inactive; ADAM10 inh: inactive; PLCb3 inh: inactive; PLC-gamma1 inh: 11; ADAM17 inh: inactive; PLCg1 ctr: inactive; PLCbeta3 conf: inactive

What do the screens show for `CSc1nc(=O)n(CCC#N)nc1SC`?
proKLK7 act: inactive; ADAM10 inh: inactive; PLCb3 inh: 12; PLC-gamma1 inh: inactive; ADAM17 inh: inactive; PLCg1 ctr: inactive; PLCbeta3 conf: inactive

Results for O=C(CC1Sc2ccccc2NC1=O)Nc1cccc(C(=O)O)c1 (stereo not drawn) ?
proKLK7 act: inactive; ADAM10 inh: inactive; PLCb3 inh: inactive; PLC-gamma1 inh: 11.7; ADAM17 inh: inactive; PLCg1 ctr: inactive; PLCbeta3 conf: inactive

What do the screens show for `COc1cc(Cl)ccc1NC(=S)N(CCN1CCOCC1)C1CCN(C(C)=O)CC1`?
proKLK7 act: inactive; ADAM10 inh: inactive; PLCb3 inh: inactive; PLC-gamma1 inh: 11; ADAM17 inh: inactive; PLCg1 ctr: inactive; PLCbeta3 conf: inactive

Results for CCc1ccc(C(=O)CCC(=O)Nc2cccc(S(=O)(=O)N3CCCCC3)c2)cc1 ?
proKLK7 act: inactive; ADAM10 inh: inactive; PLCb3 inh: inactive; PLC-gamma1 inh: inactive; ADAM17 inh: inactive

What do the screens show for `COc1cccc(NC(=O)CN(C)C(=O)c2ccccc2OCc2c(C)noc2C)c1`?
proKLK7 act: inactive; ADAM10 inh: inactive; PLCb3 inh: inactive; PLC-gamma1 inh: inactive; ADAM17 inh: inactive

What do the screens show for `CCNC(=O)C[C@H]1CC[C@H]2[C@@H](COc3ccc(NC(=O)c4ccc5c(c4)OCO5)cc3C(=O)N2C)O1`?
proKLK7 act: inactive; ADAM10 inh: inactive; PLCb3 inh: inactive; PLC-gamma1 inh: 9.6; ADAM17 inh: inactive; PLCg1 ctr: 15; PLCbeta3 conf: 14

What do the screens show for `O=C(NCC1CCCN1S(=O)(=O)c1cccs1)c1ccccc1F` (stereo not drawn)?
proKLK7 act: inactive; ADAM10 inh: inactive; PLCb3 inh: inactive; PLC-gamma1 inh: inactive; ADAM17 inh: inactive

How did CC(=O)Nc1cccc(N2C(=O)CC(Cc3ccccc3)C2=O)c1 (stereo not drawn) do in these assays?
proKLK7 act: inactive; ADAM10 inh: inactive; PLCb3 inh: inactive; PLC-gamma1 inh: inactive; ADAM17 inh: inactive

What do the screens show for `COc1ccc(C(=O)CN2C(=O)C(C)(C)Oc3ccc(C(=O)N4CCCCCC4)cc32)cc1`?
proKLK7 act: inactive; ADAM10 inh: inactive; PLCb3 inh: 23; PLC-gamma1 inh: inactive; ADAM17 inh: inactive; PLCg1 ctr: inactive; PLCbeta3 conf: inactive

Results for CC/C(C)=N\NC(=O)CNC(=O)c1ccc(Cl)cc1Cl ?
proKLK7 act: inactive; ADAM10 inh: inactive; PLCb3 inh: inactive; PLC-gamma1 inh: inactive; ADAM17 inh: inactive

How did CN(C)/C=N/c1nc2nccc(-c3ccccc3)n2n1 do in these assays?
proKLK7 act: inactive; ADAM10 inh: inactive; PLCb3 inh: inactive; PLC-gamma1 inh: inactive; ADAM17 inh: inactive

What do the screens show for `Cc1ccc(C2C=C(c3ccccc3)Nc3ncnn32)cc1` (stereo not drawn)?
proKLK7 act: inactive; ADAM10 inh: inactive; PLCb3 inh: inactive; PLC-gamma1 inh: inactive; ADAM17 inh: inactive

What do the screens show for `COc1ccc(NC2=C(Cl)C(=O)N(CCc3ccccc3)C2=O)cc1`?
proKLK7 act: inactive; ADAM10 inh: inactive; PLCb3 inh: inactive; PLC-gamma1 inh: inactive; ADAM17 inh: inactive

How did C[C@H](CO)N1C[C@H](C)[C@@H](CN(C)S(C)(=O)=O)Oc2c(NC(=O)Nc3ccc(C(F)(F)F)cc3)cccc2C1=O do in these assays?
proKLK7 act: inactive; ADAM10 inh: inactive; PLCb3 inh: 12; PLC-gamma1 inh: inactive; ADAM17 inh: inactive; PLCg1 ctr: inactive; PLCbeta3 conf: inactive

How did CCOc1cc(/C=C2\N=C(SC(C)C(N)=O)N(c3ccc(OC(F)F)cc3)C2=O)ccc1O (stereo not drawn) do in these assays?
proKLK7 act: inactive; ADAM10 inh: inactive; PLCb3 inh: inactive; PLC-gamma1 inh: inactive; ADAM17 inh: inactive

How did Cc1cccc(C)c1NC(=O)Cn1nnc(-c2ccncc2)n1 do in these assays?
proKLK7 act: inactive; ADAM10 inh: inactive; PLCb3 inh: inactive; PLC-gamma1 inh: inactive; ADAM17 inh: inactive

Results for Cc1c(Cl)cccc1NC(=O)Cn1c(CCC(=O)O)ccc1-c1ccccc1 ?
proKLK7 act: inactive; ADAM10 inh: inactive; PLCb3 inh: inactive; PLC-gamma1 inh: inactive; ADAM17 inh: inactive

Results for CC1CCCCN1C(=O)CSc1nc2ccccc2n1CC(=O)N1CCc2ccccc21 (stereo not drawn) ?
proKLK7 act: inactive; ADAM10 inh: inactive; PLCb3 inh: inactive; PLC-gamma1 inh: 9.6; ADAM17 inh: inactive; PLCg1 ctr: inactive; PLCbeta3 conf: inactive

What do the screens show for `Cc1ccc(NC(=O)/C(C#N)=C/c2ccsc2)c(C)c1`?
proKLK7 act: inactive; ADAM10 inh: inactive; PLCb3 inh: 11; PLC-gamma1 inh: inactive; ADAM17 inh: inactive; PLCg1 ctr: inactive; PLCbeta3 conf: inactive

Screens: PubChem, The Scripps Research Institute Molecular Screening Center
